High-throughput results from PubChem BioAssay.
A selection: hits, their analogues and other compounds. The true share with any hit is near 3.4%.
p53ts 39C tox: p53ts cell cytotoxicity, nonpermissive temperature; H1299-p53A138V viability at 39C, ATP luminescence, 24 h; Potency, µM (top dose mostly 46.1 µM), actives largely listed as cytotoxic; 130,000 compounds, 1.5% hits; note: nearly all actives have a fitted effect of over 55% in size
Peg3 imprint: inducers of genomic imprint erasure in mouse ES cells. mouse ES Peg3-LacZ reporter, beta-gal luminescence, 40 h. Potency, µM (highest dose often 60.7 µM), actives largely listed as activators. 110,000 compounds, 0.02% hits. AID 1948
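Each well holds 300 Peg3LacZ-Neo (maternal) female ES cells incubated 40 h at 37C, 5% CO2. LacZ is measured by BetaGlo luminescence, with AC50 and maximum efficacy derived from dose-response curves.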
Tau fil binding: tau filament binding | P10636 | recombinant tau filaments, thioflavin S fluorescence, 15 h; filaments grown with octadecylsulfate alongside compound | Potency, µM (highest dose often 57.1 µM) | 71,000 compounds, 2% hits | AID 596;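 note: actives lower thioflavin S fluorescence by blocking filaments or displacing dye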
Target sequence (P10636 whole entry, looked up): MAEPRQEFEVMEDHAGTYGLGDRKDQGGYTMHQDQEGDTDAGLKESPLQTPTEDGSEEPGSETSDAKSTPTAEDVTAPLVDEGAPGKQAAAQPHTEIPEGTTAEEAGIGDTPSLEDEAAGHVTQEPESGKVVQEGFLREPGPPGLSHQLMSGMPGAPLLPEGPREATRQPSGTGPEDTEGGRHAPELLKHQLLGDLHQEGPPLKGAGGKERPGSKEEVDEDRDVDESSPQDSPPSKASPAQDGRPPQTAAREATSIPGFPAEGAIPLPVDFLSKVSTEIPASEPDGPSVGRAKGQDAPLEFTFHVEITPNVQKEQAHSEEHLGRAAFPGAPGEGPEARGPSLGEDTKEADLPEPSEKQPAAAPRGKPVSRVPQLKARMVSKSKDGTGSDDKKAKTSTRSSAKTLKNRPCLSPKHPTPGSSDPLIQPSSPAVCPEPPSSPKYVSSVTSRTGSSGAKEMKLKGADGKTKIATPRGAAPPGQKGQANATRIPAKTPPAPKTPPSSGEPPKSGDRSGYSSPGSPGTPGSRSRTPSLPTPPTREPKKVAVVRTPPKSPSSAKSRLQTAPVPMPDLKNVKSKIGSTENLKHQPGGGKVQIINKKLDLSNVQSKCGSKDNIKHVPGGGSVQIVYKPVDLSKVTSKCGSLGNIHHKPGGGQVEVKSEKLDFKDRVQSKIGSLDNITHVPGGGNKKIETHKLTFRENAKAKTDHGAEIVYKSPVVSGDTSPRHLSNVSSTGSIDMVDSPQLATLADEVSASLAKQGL
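Quantitative HTS: thioflavine S signal from ODS-induced tau filaments, excited at 450 nm, emission 510 nm. Conditions: 1 uM tau, 30 uM ODS, 15 h at 37 C, pH 7.4.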
p53ts 32C kill: p53ts cell cytotoxicity, permissive temperature | H1299-p53A138V at 32C, ATP luminescence viability, 24 h | Potency, µM (titrated, usually from 46.1 µM), usual class: cytotoxic | 130,000 compounds, 0.93% hits | AID 924; note: nearly all actives have a fitted effect of over 55% in size
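H1299-p53 A138V cells (temperature-sensitive p53) exposed 24 h to up to 46 uM compound at 32C, where p53 is wild-type in conformation. Viability read as ATP luminescence and normalised to DMSO and 100 uM tamoxifen. AC50 fitted with the Hill equation.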
Luciferase inh: blocks Photinus pyralis firefly luciferase activity; purified firefly luciferase, luminescence, 8 min; 72,000 compounds, 2.2% hits; P08659; AID 411; Potency, µM (highest dose often 57.1 µM), hits mostly inhibitors; note: nearly all actives have a fitted effect of over 40% in size
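Titration-based qHTS; buffer 50 mM imidazole pH 7.2, 50 mM KCl, 7 mM MgCl2, 10 uM ATP, 0.01% Tween 20, 0.05% BSA; luciferase/luciferin detector mix added after compound; 8 min, ambient; luminescence.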
Of the large screens only hits and unclear results are named; the others gave an inactive call. Calls come from the whole dose curve; as a rule, active = well fitted curve in the direction sought with a large enough effect; inconclusive = small, poorly fitted or top-dose-only effect, or another doubt; inactive = no such curve, though single readings can be large; an effect the other way counts as inactive or inconclusive.

Cc1ccc(Nc2nc(CSc3nnnn3C)cs2)cc1	p53ts 39C tox inconclusive, Tau fil binding 15.8µM, p53ts 32C kill inconclusive, Luciferase inh 12.6µM
COc1cccc(Cn2c(=O)cnc3cnc(OCc4ccccc4)nc32)c1	Tau fil binding inconclusive
Clc1ccc(-c2nc3nc4ccccc4nc3n2Cc2ccco2)cc1	Tau fil binding inconclusive
CCC(Sc1nc2cc3c(cc2c(=O)n1CCCCCC(=O)NCc1ccc2c(c1)OCO2)OCO3)C(=O)NCCCOC (configuration not stated)	p53ts 39C tox inconclusive (no result: Tau fil binding, Luciferase inh)
CCOc1ccc(NC(=O)Nc2ccc3nccnc3c2)cc1	Tau fil binding 25µM
Oc1ccc2[nH]ccc2c1	Tau fil binding 20µM
CCCCOc1ccc(-c2nnn(CCC(=O)N3CCOCC3)n2)cc1	p53ts 39C tox inconclusive, p53ts 32C kill inconclusive, Luciferase inh 6.31µM
Oc1cccc(C(Nc2ccccn2)c2ccc3cccnc3c2O)c1Cl (configuration not stated)	p53ts 39C tox 7.94µM (no result: Tau fil binding, Luciferase inh)
Cc1ccccc1CCNC(=O)c1cc2ccccn2n1	p53ts 39C tox 10µM, p53ts 32C kill inconclusive (no result: Tau fil binding, Luciferase inh)
Cn1c(-c2ccc(C(C)(C)C)cc2)n[nH]c1=S	none
Fc1ccc(Nc2ccnc(-c3ccc4c(c3)OCO4)n2)cc1	Peg3 imprint inconclusive
COc1ccc(CCNC(=O)c2cnn(-c3ccc(F)cc3)c2C2CCN(C(=O)OC(C)(C)C)CC2)cc1OC	none (no result: Tau fil binding, Luciferase inh)
CC(C)CN=C(N)N=C(N)N	none
CCSc1nnc(NC(=O)c2cccc(OCc3c(C)noc3C)c2)s1	none
Cc1csc(SCC(=O)c2cc(C)n(Cc3cccs3)c2C)n1	p53ts 39C tox 13µM, p53ts 32C kill 13µM, Luciferase inh 4µM
CN[C@@H]1[C@H](O)[C@H](NC)[C@@H]2O[C@]3(O)C(=O)C[C@@H](C)O[C@H]3O[C@@H]2[C@H]1O	Tau fil binding 39.8µM (no result: p53ts 39C tox, Peg3 imprint, p53ts 32C kill)
CCCCS(=O)(=O)c1oc(-c2cccs2)nc1S(=O)(=O)c1ccc(F)cc1	p53ts 39C tox 3.2µM, p53ts 32C kill 20µM (no result: Tau fil binding, Luciferase inh)
CCC(C)S(=O)(=O)c1oc(-c2ccc(F)cc2)nc1S(=O)(=O)c1ccc(F)cc1 (configuration not stated)	p53ts 39C tox 3.2µM, p53ts 32C kill 4µM (no result: Tau fil binding, Luciferase inh)
COc1cccc(Cn2c(=O)c(-c3cccc(Cl)c3)nc3cncnc32)c1	Tau fil binding 20µM (no result: Peg3 imprint)
CCc1ccc(NC(=O)CN2C(=O)C3CCCN3c3ccc(S(=O)(=O)N(CC)CC)cc32)cc1 (configuration not stated)	none (no result: Tau fil binding, Luciferase inh)
COc1cccc(-c2cc(C(=O)Nc3cccc(O)c3)no2)c1	p53ts 39C tox 3.2µM, p53ts 32C kill 2.5µM, Luciferase inh 3.2µM
CC(C)(C)c1ccc(-c2conc2N)cc1	p53ts 39C tox inconclusive, p53ts 32C kill inconclusive, Luciferase inh 10µM
O=C(c1cccc(F)c1)N1CCC2(CCN(Cc3cc(C(F)(F)F)cc(C(F)(F)F)c3)CC2)CC1	none (no result: Peg3 imprint)
Nc1c(C(=O)c2ccccc2)sc(Nc2ccc(Cl)c(Cl)c2)c1C(=O)Nc1ccccc1	Peg3 imprint inconclusive (no result: Tau fil binding, Luciferase inh)
Cc1cc(Cl)ccc1OCc1cc(=O)n2c3c(sc2n1)CCCC3	none (no result: Tau fil binding, Luciferase inh)
COc1ccccc1OCCSc1nc(-c2ccc(C(C)(C)C)cc2)nc2cc(=O)[nH]n12	none (no result: Tau fil binding, Luciferase inh)
COc1ccc2nc(NC(=O)c3cc(C)oc3C)sc2c1	p53ts 39C tox inconclusive (no result: Peg3 imprint, Tau fil binding, Luciferase inh)
CC1=c2c(oc3cc(O)c(Nc4c(C)cc(O)cc4O)c(C)c23)=CC(=O)C1=Nc1c(C)cc(O)cc1O	Tau fil binding 1.58µM
CN1Cc2cc(C(=O)c3cc(Cl)cc(CSc4ncccn4)c3O)cnc2NC1=O	Tau fil binding 16µM
CCCN1Cc2cccc(C(=O)Nc3ccc(CN4CCCC4)cc3)c2C1=O	Luciferase inh 20µM
CC1CCCCN1C(=O)CSc1c2c(nc3cc(Cl)ccc13)CCCC2 (configuration not stated)	p53ts 39C tox 13µM (no result: Tau fil binding, Luciferase inh)
Cc1cc(N2CCC(C(=O)N(CC(C)C)CC(C)C)CC2)n2nc(C)c(-c3ccc(Cl)cc3)c2n1	Peg3 imprint inconclusive (no result: Tau fil binding, Luciferase inh)
CCNC(=O)c1cc2c(=O)n3cccc(C)c3nc2n(Cc2ccc(C)cc2)c1=N	Tau fil binding 1.58µM
CCOc1ccc(C2c3c(oc4ccccc4c3=O)C(=O)N2c2ccc(C)cn2)cc1OC (configuration not stated)	Tau fil binding 3.98µM
Clc1cc(Cl)c(OCc2nc(-c3ccccn3)no2)cc1Cl	p53ts 39C tox inconclusive, p53ts 32C kill inconclusive, Luciferase inh 12.6µM
CCCc1ccc(-c2ccc(C(=O)Oc3ccc(OCC)cc3)cc2)nc1	none (no result: Tau fil binding, Luciferase inh)
CCOC(=O)c1cc(-c2ccco2)nc2c1c(C)nn2CCC#N	Tau fil binding 16µM
N#Cc1cccc(-c2nc3cnc(Oc4cccc(Cl)c4)nc3n(C3CC3)c2=O)c1	Tau fil binding 10µM
CCCC(=O)Nc1ccc(-c2nc3cc(C)c(C)cc3o2)cc1	Luciferase inh inconclusive
CCC(=O)NC(c1ccccc1OC)c1ccc2cccnc2c1O (configuration not stated)	none (no result: Peg3 imprint, Tau fil binding, Luciferase inh)
CSC(N)=NCCC[C@@H](N)C(=O)O	none (no result: Peg3 imprint)
O=C(CSc1c[nH]c2ccccc12)N1CCOCC1	none
O=C(Nc1nc2c(s1)CCCC2)c1cccs1	p53ts 39C tox 10µM, p53ts 32C kill 10µM, Luciferase inh 5µM (no result: Peg3 imprint)
CCc1ccc(NC(=O)Cn2cc(S(=O)(=O)c3ccc(F)cc3)c(=O)c3cc(OC)ccc32)cc1	p53ts 39C tox 12.6µM, p53ts 32C kill inconclusive (no result: Tau fil binding, Luciferase inh)
CCOC(=O)C1CCN(C(=O)Nc2ccc3c(c2)nc(C)n3C)CC1	none
Nc1ccc(N2C(=O)c3ccccc3C2=O)c(Cl)c1	Peg3 imprint inconclusive
CCOCC(=O)Nc1nc2ccc(C)cc2s1	p53ts 39C tox inconclusive, p53ts 32C kill inconclusive, Luciferase inh 25.1µM
CCCc1ccc(-c2ccc(C(=O)O)cc2)nc1	p53ts 32C kill inconclusive, Luciferase inh 15.8µM
CCOc1ccc(C(=O)c2cn(CC(=O)Nc3ccc(C)c(Cl)c3)c3ccc(OCC)cc3c2=O)cc1	none (no result: Tau fil binding, Luciferase inh)
